These results are taken from the supplement of paper PMC6555819.

The assay concerns VDR:RXRa (NR concentration 270 nM, RXRa partner concentration 90 nM). In words: PBM binding z-score (relative to random genomic background probes); higher = stronger binding; sequences stand for … in GC…GCGATTGACAGCGTAGAATGAAGG
The procedure: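 Protein-binding microarray (Agilent 4x180K custom design, double-stranded 60-nt probes: 5' GC cap, 34-nt variable region, 24-nt constant primer region; full probe sequence given). Purified or IVT nuclear receptor:RXRα heterodimers (3:1 NR:RXRα, mostly 270:90 nM) or homodimers were incubated for 1 h in PBS with 2% milk and no ligand, then detected with Alexa488 antibodies. Fluorescence from o1-orientation probes (~5 replicates averaged) was converted to z-scores against 500 random hg19 background probes. Variable regions are seed direct-repeat (DR0–DR5) sites, all their single-nucleotide variants and half-site ablations.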
AGAACGAGGGCGATGAGTTGATAGCACGGGTGGC returned a PBM binding z-score of 3.12. The same measure for CAAACTAGGTCACGAAAGGTCATAGTCGAATGAC: 6.92. In the case of AGAATGAGGTTCCCAAAGATCAGGGAAACGCTTG it was -0.0526; in that of CTCGTAAGGTCGGTTGAGGTGAGTATACGGATAA, 1.75. In the case of GCTAGCTGGCCATTTGGGTCACTCAATGACGGGC it was -0.155. As for CCTTACGGGTCGAGGTTATAGCACGGGTGGTACG, the PBM binding z-score was 1.25. The sequence CCTTGTTGGTCAGGAGGTCACACACCGGATATGA registered a PBM binding z-score of 3.79. In the case of TTACCAAGGTGAGCTGACGTCGTTGATCCAACTC it was -0.477; in that of CGAACTAGGTCATTGAAAGGACAGTGAATAGTAA, 2.36; in that of GTACCAAGGTGAAGAGGTCGTTGATGAGTAGGCG, 2.71. For the sequence CGAACTAGGTCAGAACTGGACAGTGAAGGATGAT, the PBM binding z-score was 0.181.

For TCTCGGAGGACACGAAGGTCGGAGCTTTCCAGAG, the PBM binding z-score was 0.528. The same measure for ATCTCTAGGTAACAAGTTCAGGGAAAGAGAGGAC: 2.25. In the case of CCTCGGAGGACGGAAGGTCAGAGCTGTCCGCTTT it was 0.873; in that of AGTCAAAGTTCACTAGGTAATGTAAGATTCAGCT, 3.84.

With CCTAGTTGGTAAGGAGGTCACACACCGGATATGA, the PBM binding z-score is 3.53. Regarding TCATATAGGAAATACAGGTGAAAGTCGGCATCTA, the PBM binding z-score was 1.02. The same measure for CTCGAAAGGTCGGTCGAGGTGAGTATACGGATAA: 2.25; for TGTCAAAGTTCAAAGATAACGTAAGTATCCACAC: 4.23; for AGAACGAGGGCGCGCTGAGTTGATAGCAGAGTAG: 0.589. The same measure for CCGACTGGGGCATAATGTTACCATAAGCCAGCCC: -0.48; for CCTTACGGGTCACTCCGGGTTATAGCATCGGAGT: 4.18.

CGTCCAAGGTCAAGGTCAGTGAAAGAGACTCGAA returned a PBM binding z-score of 4.7.

Take ATCTCTAGGTAAAGAAAGTTCAGTGAATGCAAAT: the PBM binding z-score turned out to be 2.17. In the case of CCGGCTAGGTCATGGTCAGCTAATCTACAGTATG it was 1.63; in that of CTGACTGGGGCATAAGGTTACCATAAGCCAGCCC, 0.451; in that of GGAACGAGGGCAAAGTTGATAGCATCTGTCGACG, 1.23. On to TCATATAGGTAAACAGGTGGAAGTCCGTAAGTTA, for which the PBM binding z-score worked out at 0.7. The same measure for CGAACTAGGTCATCCAGGACAGTGTATACATTGA: 4.57. In the case of CCTAGTTGGTCTAGGTCACACACGCTATAGGTAC it was 1.42; in that of AATACAGAGTCACTAGGCCAGAGTAGGTACGAAT, -0.0941; in that of GCAGACAGGTGAAACGCAGGTAACGCAGGGTGGC, -0.489. For the sequence AGAATGAGGTTAAAATCAGGGAAACAGAATACAT, the PBM binding z-score was found to be 1.33.

As to AGCTCTAGGTAACAAGTTCAGTGAAAGAGAGGAC, the PBM binding z-score is 1.94. The same measure for CCGACTGGGGCATAAGCTTACCATAAGCCAGCCC: -0.79. In the case of AGTCAAAGTTCACTAGGTGACGTAAGATTCAGCT, the PBM binding z-score is 4.03.

Turning to CCTGCTAGGTCATGGTGAGCTAATCTACAGTATG, the PBM binding z-score worked out at 1.37. Turning to GCAATTAGTTGAAAGGGCAACCGAATGATTCTCG, the PBM binding z-score was 0.238.

ATCGAAAGGGCGAAGGTGAGTATACCCACCCGAA came in with a PBM binding z-score of 0.347.

CCTACTGGGCCATCAGGTCATGGATATCAACGTT yielded a PBM binding z-score of 1.54.
